Compounds without any hit were thinned out: in the full panel of roughly 79,000, 15% have a hit. Values without a mark were called inactive. Active and inactive are the calls of the source. Cut-off read from the data, not from the text of the source: active = growth inhibition above about 70%; inactive = the rest.

Assay [1] can be described thus: NCI Yeast Anticancer Drug Screen. Data for the rad50 strain (AID 155).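 Note: 0% = growth of vehicle-only cultures of the same strain.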 To be noted: S. cerevisiae rad50 strain growth inhibition, stronger effect = higher value. The procedure, abridged: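 A DNA repair-deficient yeast mutant serves as the test organism; compound-induced growth inhibition is calculated against vehicle-treated cells.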
A short description of assay [2]: NCI Yeast Anticancer Drug Screen. Data for the mec2-1 strain (AID 157). To be noted: S. cerevisiae mec2-1 strain, stronger effect = higher value. The procedure, abridged:
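Readout is yeast growth inhibition, normalised to vehicle-treated controls, in the mec2-1 strain exposed to compound.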

Assay [3] can be described thus: NCI Yeast Anticancer Drug Screen. Data for the sgs1 mgt1 strain (AID 161).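 Note: 0% = growth of cultures given vehicle only.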 As to conditions: S. cerevisiae sgs1 mgt1 strain, stronger effect = higher value. The procedure, abridged:
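Compounds are added to genetically altered yeast, and growth is compared with cultures given vehicle alone to give percent inhibition.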

Assay [4] is described as follows: NCI Yeast Anticancer Drug Screen. Data for the cln2 rad14 strain (AID 165).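 Note: 0% = growth equal to vehicle treated cultures.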 As to conditions: S. cerevisiae cln2 rad14 strain, stronger effect = higher value. Summed up: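 Relative to vehicle controls, growth inhibition of compound-treated cln2 rad14 yeast was recorded.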
Assay [5] in a line: NCI Yeast Anticancer Drug Screen. Data for the bub3 strain (AID 167). As to conditions: S. cerevisiae bub3 mutant strain, stronger effect = higher value. The procedure, abridged: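 Inhibition values come from growth of compound-treated mutant yeast normalised to vehicle-treated controls.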
Assay [6] in a line: NCI Yeast Anticancer Drug Screen. Data for the mlh1 rad18 strain (AID 175). To be noted: S. cerevisiae mlh1 rad18 strain growth inhibition, stronger effect = higher value. Summed up: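 Test agents were incubated with a yeast strain of defined genotype (DNA damage repair defect). Inhibition of growth was derived by comparison with vehicle-exposed cultures.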
[7] abbreviates: at 5.0 µM (retest, dose inferred, filed as 0.5).
Setting [8] is: at 50.0 µM (retest, dose inferred, filed as 5.0).

For the compound `Cc1c(O)ccc(C(=O)CCl)c1O`, the growth inhibition was -147% in assay [1] (setting [7]); 38% in assay [1] (setting [8]); 58.8% in assay [1] (at 50.0 µM); -44% in assay [2] (setting [7]); 5% in assay [2] (setting [8]); 61.6% in assay [2] (at 50.0 µM). Also, the growth inhibition in assay [3] (setting [7]) is -53%; in assay [3] (setting [8]), 42%; in assay [3] (at 50.0 µM), 60.4%; in assay [4] (setting [7]), -55%; in assay [4] (setting [8]) it was -11%; in assay [4] (at 50.0 µM), 12.9%. The growth inhibition in assay [5] (setting [7]) was -69%; in assay [5] (setting [8]) it was -3%; in assay [5] (at 50.0 µM) it was 41.4%; in assay [6] (setting [7]), -111%; in assay [6] (setting [8]) it was 33%; in assay [6] (at 50.0 µM), 68.3%.

For `O=C(Nc1cccc(Cl)c1)OCCOC(=O)Nc1cccc(Cl)c1`, the growth inhibition is 30% in assay [1] (setting [7]); 99% (active) in assay [1] (setting [8]); 99.5% (active) in assay [1] (at 50.0 µM); 3% in assay [2] (setting [7]); 99% (active) in assay [2] (setting [8]); 99.2% (active) in assay [2] (at 50.0 µM). Besides, the growth inhibition was 22% in assay [3] (setting [7]); 100% (active) in assay [3] (setting [8]); 99.3% (active) in assay [3] (at 50.0 µM); 2% in assay [4] (setting [7]); 98% (active) in assay [4] (setting [8]); 98.4% (active) in assay [4] (at 50.0 µM). The growth inhibition in assay [5] (setting [7]) was -4%; in assay [5] (setting [8]), 99% (active); in assay [5] (at 50.0 µM), 99.4% (active); in assay [6] (setting [7]), 4%; in assay [6] (setting [8]), 98% (active); in assay [6] (at 50.0 µM), 98.9% (active).

As to `O=S(=O)(Nc1ccccc1Cl)c1ccccc1`, the growth inhibition in assay [1] (setting [7]) is 19%; in assay [1] (setting [8]) it was 80% (active); in assay [1] (at 50.0 µM) it was 74.8% (active); in assay [2] (setting [7]), 1%; in assay [2] (setting [8]) it was 88% (active); in assay [2] (at 50.0 µM), 81.7% (active). Further, the growth inhibition in assay [3] (setting [7]) was 4%; in assay [3] (setting [8]) it was 91% (active); in assay [3] (at 50.0 µM), 78.7% (active); in assay [4] (setting [7]), 24%; in assay [4] (setting [8]) it was 81% (active); in assay [4] (at 50.0 µM), 73.1% (active). The growth inhibition in assay [5] (setting [7]) was -32%; in assay [5] (setting [8]), 90% (active); in assay [5] (at 50.0 µM) it was 81.1% (active); in assay [6] (setting [7]), -2%; in assay [6] (setting [8]), 84% (active); in assay [6] (at 50.0 µM), 69.2%.

Consider `CC(c1ccccc1)c1cc(C(C)(C)C)ccc1O` (configuration not stated), for which the growth inhibition is -4% in assay [1] (setting [7]); 99% (active) in assay [1] (setting [8]); 99.6% (active) in assay [1] (at 50.0 µM); -25% in assay [2] (setting [7]); 100% (active) in assay [2] (setting [8]); 99.8% (active) in assay [2] (at 50.0 µM). Further, the growth inhibition in assay [3] (setting [7]) was -2%; in assay [3] (setting [8]), 71% (active); in assay [3] (at 50.0 µM), 99.7% (active); in assay [4] (setting [7]) it was -12%; in assay [4] (setting [8]) it was 100% (active); in assay [4] (at 50.0 µM), 99.3% (active). The growth inhibition was -8% in assay [5] (setting [7]); 99% (active) in assay [5] (setting [8]); 99.4% (active) in assay [5] (at 50.0 µM); -19% in assay [6] (setting [7]); 99% (active) in assay [6] (setting [8]); 99.3% (active) in assay [6] (at 50.0 µM).

With `CS(=O)(=O)OCCN(CCOS(C)(=O)=O)c1ccc(C=Nc2ccc(-c3csc(-c4ccc(Br)cc4)n3)cc2)cc1`, the growth inhibition in assay [1] (setting [7]) was 33%; in assay [1] (setting [8]), 95% (active); in assay [1] (at 50.0 µM), 94% (active); in assay [2] (setting [7]), 43%; in assay [2] (setting [8]) it was 96% (active); in assay [2] (at 50.0 µM), 97.2% (active). Moreover, the growth inhibition was 18% in assay [3] (setting [7]); 90% (active) in assay [3] (setting [8]); 94.2% (active) in assay [3] (at 50.0 µM); 19% in assay [4] (setting [7]); 92% (active) in assay [4] (setting [8]); 81.2% (active) in assay [4] (at 50.0 µM). Besides, the growth inhibition in assay [5] (setting [7]) was -4%; in assay [5] (setting [8]), 90% (active); in assay [5] (at 50.0 µM), 74.8% (active); in assay [6] (setting [7]), 60%; in assay [6] (setting [8]), 96% (active); in assay [6] (at 50.0 µM) it was 96% (active).

`COc1ccc2c(c1)S(=O)(=O)C(c1ccccc1)=CC2=O`: the growth inhibition in assay [1] (setting [7]) was 81% (active); in assay [1] (setting [8]), 99% (active); in assay [1] (at 50.0 µM), 99.5% (active); in assay [2] (setting [7]) it was 87% (active); in assay [2] (setting [8]), 99% (active); in assay [2] (at 50.0 µM), 99.5% (active). Besides, the growth inhibition in assay [3] (setting [7]) is 91% (active); in assay [3] (setting [8]) it was 99% (active); in assay [3] (at 50.0 µM) it was 99.2% (active); in assay [4] (setting [7]), 66%; in assay [4] (setting [8]), 99% (active); in assay [4] (at 50.0 µM), 97.5% (active). The growth inhibition in assay [5] (setting [7]) is 87% (active); in assay [5] (setting [8]), 98% (active); in assay [5] (at 50.0 µM), 99.5% (active); in assay [6] (setting [7]), 95% (active); in assay [6] (setting [8]), 98% (active); in assay [6] (at 50.0 µM), 99% (active).

Turning to `O=C1C=CC(=O)N1C12CC3CC(CC(C3)C1)C2`, the growth inhibition in assay [1] (setting [7]) was 41%; in assay [1] (setting [8]), 99% (active); in assay [1] (at 50.0 µM), 90.8% (active); in assay [2] (setting [7]), 62%; in assay [2] (setting [8]), 99% (active); in assay [2] (at 50.0 µM) it was 93.4% (active). In addition, the growth inhibition in assay [3] (setting [7]) is 73% (active); in assay [3] (setting [8]) it was 99% (active); in assay [3] (at 50.0 µM) it was 90.9% (active); in assay [4] (setting [7]) it was 13%; in assay [4] (setting [8]), 99% (active); in assay [4] (at 50.0 µM) it was 91.5% (active). Moreover, the growth inhibition is 72% (active) in assay [5] (setting [7]); 99% (active) in assay [5] (setting [8]); 91.8% (active) in assay [5] (at 50.0 µM); 76% (active) in assay [6] (setting [7]); 99% (active) in assay [6] (setting [8]); 90.7% (active) in assay [6] (at 50.0 µM).

For `CN(c1ccc(Cl)cc1)S(=O)(=O)c1cccc([N+](=O)[O-])c1`, the growth inhibition in assay [1] (setting [7]) was -6%; in assay [1] (setting [8]) it was 52%; in assay [1] (at 50.0 µM), 42.7%; in assay [2] (setting [7]), -13%; in assay [2] (setting [8]) it was 71% (active); in assay [2] (at 50.0 µM), 42.8%. Besides, the growth inhibition in assay [3] (setting [7]) was -6%; in assay [3] (setting [8]), 62%; in assay [3] (at 50.0 µM), 70.8% (active); in assay [4] (setting [7]), 27%; in assay [4] (setting [8]) it was 48%; in assay [4] (at 50.0 µM), 48.4%. The growth inhibition in assay [5] (setting [7]) was -28%; in assay [5] (setting [8]), 90% (active); in assay [5] (at 50.0 µM) it was 78% (active); in assay [6] (setting [7]) it was -11%; in assay [6] (setting [8]), 51%; in assay [6] (at 50.0 µM) it was 58.9%.

Turning to `CCCCC(CCCC)=NNC(=S)SC`, the growth inhibition is 4% in assay [1] (setting [7]); 85% (active) in assay [1] (setting [8]); 83.9% (active) in assay [1] (at 50.0 µM); 5% in assay [2] (setting [7]); 62% in assay [2] (setting [8]); 45.1% in assay [2] (at 50.0 µM). Moreover, the growth inhibition was 3% in assay [3] (setting [7]); 79% (active) in assay [3] (setting [8]); 66% in assay [3] (at 50.0 µM); -3% in assay [4] (setting [7]); 17% in assay [4] (setting [8]); -27.6% in assay [4] (at 50.0 µM). Besides, the growth inhibition in assay [5] (setting [7]) was 2%; in assay [5] (setting [8]), 80% (active); in assay [5] (at 50.0 µM), 74.1% (active); in assay [6] (setting [7]) it was -3%; in assay [6] (setting [8]) it was 87% (active); in assay [6] (at 50.0 µM) it was 56.9%.

The values above are taken from PubChem BioAssay (NCI).
